This is an account of results in ChEMBL document CHEMBL1961873, “Compounds: GSK PKIS; Assays: Nanosyn kinase panel” (2012).

By inhibition is commonly meant the drop in the measured response relative to a control, in per cent.

Test [1] concerns the target Calcium/calmodulin-dependent protein kinase type II subunit alpha (Homo sapiens) (UniProt Q9UQM7). Conditions: at 1 µM.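 Also: reported value is a mean percent inhibition of CAMK2A.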
The target in test [2] is Calcium/calmodulin-dependent protein kinase type II subunit delta (Homo sapiens) (UniProt Q13557). Conditions: at 0.1 µM.
For test [3] the target is unchanged. Conditions: at 1 µM.
The target of test [4] is T1, Calcium/calmodulin-dependent protein kinase type IV (Homo sapiens) (UniProt Q16566).
T1 sequence (whole entry): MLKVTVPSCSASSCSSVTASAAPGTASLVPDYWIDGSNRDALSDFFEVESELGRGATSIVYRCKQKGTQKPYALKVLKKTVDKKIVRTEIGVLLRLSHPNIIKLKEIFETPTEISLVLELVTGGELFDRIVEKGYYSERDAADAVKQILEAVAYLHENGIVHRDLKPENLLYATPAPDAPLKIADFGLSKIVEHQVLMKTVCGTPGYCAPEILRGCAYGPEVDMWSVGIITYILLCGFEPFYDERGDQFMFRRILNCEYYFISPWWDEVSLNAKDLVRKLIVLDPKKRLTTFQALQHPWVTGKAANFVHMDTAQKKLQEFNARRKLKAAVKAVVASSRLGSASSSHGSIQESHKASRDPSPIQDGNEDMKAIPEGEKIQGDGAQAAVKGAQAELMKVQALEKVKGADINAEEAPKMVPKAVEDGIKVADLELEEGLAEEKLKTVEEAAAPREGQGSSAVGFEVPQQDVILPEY
Conditions: at 0.1 µM.

Test [5] has as its target T1, Calcium/calmodulin-dependent protein kinase type IV (Homo sapiens). Conditions: at 1 µM.
The target in test [6] is T2, Serine/threonine-protein kinase Chk1 (Homo sapiens) (UniProt O14757).
T2 sequence (whole entry): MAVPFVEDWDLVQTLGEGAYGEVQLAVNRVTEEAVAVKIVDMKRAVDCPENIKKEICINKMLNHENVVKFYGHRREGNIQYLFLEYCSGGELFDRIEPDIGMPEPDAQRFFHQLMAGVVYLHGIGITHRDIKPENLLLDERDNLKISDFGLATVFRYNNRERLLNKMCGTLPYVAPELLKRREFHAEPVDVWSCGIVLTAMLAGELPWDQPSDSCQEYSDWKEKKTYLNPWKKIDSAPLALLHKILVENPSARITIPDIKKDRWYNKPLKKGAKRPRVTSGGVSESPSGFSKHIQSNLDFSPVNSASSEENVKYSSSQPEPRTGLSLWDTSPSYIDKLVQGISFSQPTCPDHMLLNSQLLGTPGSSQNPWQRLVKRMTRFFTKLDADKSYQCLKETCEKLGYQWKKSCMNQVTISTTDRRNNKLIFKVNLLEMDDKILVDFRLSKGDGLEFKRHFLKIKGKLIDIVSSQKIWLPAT
Conditions: at 0.1 µM.

Test [7] has as its target T2, Serine/threonine-protein kinase Chk1 (Homo sapiens). Conditions: at 1 µM.
Test [8] has as its target Serine/threonine-protein kinase Chk2 (Homo sapiens) (UniProt O96017). Conditions: at 0.1 µM.
For test [9] the target is unchanged. Conditions: at 1 µM.
Test [10] addresses Death-associated protein kinase 1 (Homo sapiens) (UniProt P53355). Conditions: at 0.1 µM.
For test [11] the target is unchanged. Conditions: at 1 µM.
Test [12] concerns the target T3, Serine/threonine-protein kinase DCLK2 (Homo sapiens) (UniProt Q8N568).
T3 sequence (whole entry): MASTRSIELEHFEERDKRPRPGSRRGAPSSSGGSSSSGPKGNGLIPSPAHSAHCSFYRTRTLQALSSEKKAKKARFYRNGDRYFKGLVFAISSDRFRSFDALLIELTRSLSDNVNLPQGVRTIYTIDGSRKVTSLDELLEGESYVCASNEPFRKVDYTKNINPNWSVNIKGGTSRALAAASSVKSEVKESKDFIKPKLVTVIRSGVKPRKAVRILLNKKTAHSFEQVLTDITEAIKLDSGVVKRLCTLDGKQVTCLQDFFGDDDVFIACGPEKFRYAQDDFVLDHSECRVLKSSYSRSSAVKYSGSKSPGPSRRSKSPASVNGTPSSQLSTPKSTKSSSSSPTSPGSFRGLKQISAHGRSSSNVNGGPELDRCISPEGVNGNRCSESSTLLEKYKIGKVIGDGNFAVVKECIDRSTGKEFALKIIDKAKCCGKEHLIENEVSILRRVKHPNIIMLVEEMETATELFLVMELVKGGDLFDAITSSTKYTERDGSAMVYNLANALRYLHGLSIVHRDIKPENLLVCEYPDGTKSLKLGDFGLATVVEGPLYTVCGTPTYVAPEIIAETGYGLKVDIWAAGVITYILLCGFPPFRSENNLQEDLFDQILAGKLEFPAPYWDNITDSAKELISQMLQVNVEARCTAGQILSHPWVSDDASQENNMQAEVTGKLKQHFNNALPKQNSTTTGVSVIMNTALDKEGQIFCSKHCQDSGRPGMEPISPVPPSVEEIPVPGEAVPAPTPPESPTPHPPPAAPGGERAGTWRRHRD
Conditions: at 0.1 µM.

In test [13] the target is T3, Serine/threonine-protein kinase DCLK2 (Homo sapiens). Conditions: at 1 µM.
In test [14] the target is MAP kinase-activated protein kinase 2 (Homo sapiens) (UniProt P49137). Conditions: at 0.1 µM.
Sequence of MAP kinase-activated protein kinase 2 (Homo sapiens) (P49137 whole entry, looked up): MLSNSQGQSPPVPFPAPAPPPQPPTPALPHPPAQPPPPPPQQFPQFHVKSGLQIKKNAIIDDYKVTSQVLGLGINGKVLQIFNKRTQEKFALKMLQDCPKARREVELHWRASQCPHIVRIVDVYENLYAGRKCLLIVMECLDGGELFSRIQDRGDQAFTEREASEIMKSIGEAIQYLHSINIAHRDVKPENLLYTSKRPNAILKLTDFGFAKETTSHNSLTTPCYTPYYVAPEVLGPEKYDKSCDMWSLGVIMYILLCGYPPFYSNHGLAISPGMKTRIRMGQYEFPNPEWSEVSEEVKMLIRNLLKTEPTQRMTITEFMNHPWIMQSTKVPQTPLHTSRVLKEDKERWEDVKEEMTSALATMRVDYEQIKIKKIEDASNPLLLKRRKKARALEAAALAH
Test [15] has the same target. Conditions: at 1 µM.
For test [16], the target named is MAP kinase-activated protein kinase 3 (Homo sapiens) (UniProt Q16644). Conditions: at 0.1 µM.
Sequence of MAP kinase-activated protein kinase 3 (Homo sapiens) (Q16644 whole entry, looked up): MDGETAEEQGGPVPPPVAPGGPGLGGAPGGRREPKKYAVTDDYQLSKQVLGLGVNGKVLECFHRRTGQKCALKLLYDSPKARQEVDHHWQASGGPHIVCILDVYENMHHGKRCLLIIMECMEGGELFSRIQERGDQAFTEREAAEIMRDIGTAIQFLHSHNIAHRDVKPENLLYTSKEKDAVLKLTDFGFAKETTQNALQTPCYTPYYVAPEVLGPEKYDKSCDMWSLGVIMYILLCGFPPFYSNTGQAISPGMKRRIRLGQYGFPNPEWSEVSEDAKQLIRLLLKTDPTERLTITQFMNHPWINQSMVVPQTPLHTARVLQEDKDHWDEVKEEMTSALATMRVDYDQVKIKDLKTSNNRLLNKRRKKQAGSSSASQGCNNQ
Test [17] shares this target. Conditions: at 1 µM.
Test [18] addresses Serine/threonine-protein kinase MARK1 (Homo sapiens) (UniProt Q9P0L2). Conditions: at 0.1 µM.
Test [19] has the same target. Conditions: at 1 µM.
Test [20] deals with MAP/microtubule affinity-regulating kinase 3 (Homo sapiens) (UniProt P27448). Conditions: at 0.1 µM.
Sequence of MAP/microtubule affinity-regulating kinase 3 (Homo sapiens) (P27448 whole entry, looked up): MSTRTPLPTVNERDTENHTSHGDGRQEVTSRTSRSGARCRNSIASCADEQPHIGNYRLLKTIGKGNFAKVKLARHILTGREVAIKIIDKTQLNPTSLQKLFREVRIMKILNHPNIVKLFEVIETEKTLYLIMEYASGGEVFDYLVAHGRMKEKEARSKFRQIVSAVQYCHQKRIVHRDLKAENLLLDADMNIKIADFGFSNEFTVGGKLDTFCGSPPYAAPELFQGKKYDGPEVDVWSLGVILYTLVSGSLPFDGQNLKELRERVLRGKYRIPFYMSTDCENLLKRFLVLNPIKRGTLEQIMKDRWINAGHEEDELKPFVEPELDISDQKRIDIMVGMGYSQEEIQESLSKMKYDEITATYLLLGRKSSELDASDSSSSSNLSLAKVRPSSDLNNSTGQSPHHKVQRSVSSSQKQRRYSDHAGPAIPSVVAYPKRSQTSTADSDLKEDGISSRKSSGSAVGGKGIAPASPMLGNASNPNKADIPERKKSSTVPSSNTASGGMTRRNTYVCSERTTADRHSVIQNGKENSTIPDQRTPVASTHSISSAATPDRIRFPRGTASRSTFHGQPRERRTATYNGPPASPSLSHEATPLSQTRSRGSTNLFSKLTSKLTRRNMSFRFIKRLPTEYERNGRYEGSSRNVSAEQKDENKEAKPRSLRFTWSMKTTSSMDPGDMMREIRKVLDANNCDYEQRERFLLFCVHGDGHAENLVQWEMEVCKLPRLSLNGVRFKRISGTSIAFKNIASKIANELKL

Sequence of Serine/threonine-protein kinase MARK1 (Homo sapiens) (Q9P0L2 whole entry, looked up): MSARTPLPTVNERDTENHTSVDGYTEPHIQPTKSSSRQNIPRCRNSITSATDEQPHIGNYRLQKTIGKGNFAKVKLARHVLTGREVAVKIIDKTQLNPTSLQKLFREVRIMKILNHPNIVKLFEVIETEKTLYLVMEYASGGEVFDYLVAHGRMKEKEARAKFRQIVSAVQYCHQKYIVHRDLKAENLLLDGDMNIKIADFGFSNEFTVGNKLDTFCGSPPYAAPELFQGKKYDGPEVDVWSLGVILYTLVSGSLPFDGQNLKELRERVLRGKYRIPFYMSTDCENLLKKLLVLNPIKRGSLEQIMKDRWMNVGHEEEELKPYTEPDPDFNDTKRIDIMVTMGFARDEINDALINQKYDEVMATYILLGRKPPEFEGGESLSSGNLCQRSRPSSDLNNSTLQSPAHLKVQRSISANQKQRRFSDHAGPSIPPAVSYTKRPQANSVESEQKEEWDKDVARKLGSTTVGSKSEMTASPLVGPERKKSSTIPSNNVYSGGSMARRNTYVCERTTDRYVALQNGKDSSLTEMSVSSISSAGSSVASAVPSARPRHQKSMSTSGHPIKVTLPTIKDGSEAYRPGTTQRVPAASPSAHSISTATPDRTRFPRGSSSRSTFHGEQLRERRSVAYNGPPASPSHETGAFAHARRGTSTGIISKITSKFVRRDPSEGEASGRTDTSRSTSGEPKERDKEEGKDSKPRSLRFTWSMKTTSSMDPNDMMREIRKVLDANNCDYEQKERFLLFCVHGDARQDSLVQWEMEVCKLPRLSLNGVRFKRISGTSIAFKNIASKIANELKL
Sequence of Death-associated protein kinase 1 (Homo sapiens) (P53355 whole entry, looked up): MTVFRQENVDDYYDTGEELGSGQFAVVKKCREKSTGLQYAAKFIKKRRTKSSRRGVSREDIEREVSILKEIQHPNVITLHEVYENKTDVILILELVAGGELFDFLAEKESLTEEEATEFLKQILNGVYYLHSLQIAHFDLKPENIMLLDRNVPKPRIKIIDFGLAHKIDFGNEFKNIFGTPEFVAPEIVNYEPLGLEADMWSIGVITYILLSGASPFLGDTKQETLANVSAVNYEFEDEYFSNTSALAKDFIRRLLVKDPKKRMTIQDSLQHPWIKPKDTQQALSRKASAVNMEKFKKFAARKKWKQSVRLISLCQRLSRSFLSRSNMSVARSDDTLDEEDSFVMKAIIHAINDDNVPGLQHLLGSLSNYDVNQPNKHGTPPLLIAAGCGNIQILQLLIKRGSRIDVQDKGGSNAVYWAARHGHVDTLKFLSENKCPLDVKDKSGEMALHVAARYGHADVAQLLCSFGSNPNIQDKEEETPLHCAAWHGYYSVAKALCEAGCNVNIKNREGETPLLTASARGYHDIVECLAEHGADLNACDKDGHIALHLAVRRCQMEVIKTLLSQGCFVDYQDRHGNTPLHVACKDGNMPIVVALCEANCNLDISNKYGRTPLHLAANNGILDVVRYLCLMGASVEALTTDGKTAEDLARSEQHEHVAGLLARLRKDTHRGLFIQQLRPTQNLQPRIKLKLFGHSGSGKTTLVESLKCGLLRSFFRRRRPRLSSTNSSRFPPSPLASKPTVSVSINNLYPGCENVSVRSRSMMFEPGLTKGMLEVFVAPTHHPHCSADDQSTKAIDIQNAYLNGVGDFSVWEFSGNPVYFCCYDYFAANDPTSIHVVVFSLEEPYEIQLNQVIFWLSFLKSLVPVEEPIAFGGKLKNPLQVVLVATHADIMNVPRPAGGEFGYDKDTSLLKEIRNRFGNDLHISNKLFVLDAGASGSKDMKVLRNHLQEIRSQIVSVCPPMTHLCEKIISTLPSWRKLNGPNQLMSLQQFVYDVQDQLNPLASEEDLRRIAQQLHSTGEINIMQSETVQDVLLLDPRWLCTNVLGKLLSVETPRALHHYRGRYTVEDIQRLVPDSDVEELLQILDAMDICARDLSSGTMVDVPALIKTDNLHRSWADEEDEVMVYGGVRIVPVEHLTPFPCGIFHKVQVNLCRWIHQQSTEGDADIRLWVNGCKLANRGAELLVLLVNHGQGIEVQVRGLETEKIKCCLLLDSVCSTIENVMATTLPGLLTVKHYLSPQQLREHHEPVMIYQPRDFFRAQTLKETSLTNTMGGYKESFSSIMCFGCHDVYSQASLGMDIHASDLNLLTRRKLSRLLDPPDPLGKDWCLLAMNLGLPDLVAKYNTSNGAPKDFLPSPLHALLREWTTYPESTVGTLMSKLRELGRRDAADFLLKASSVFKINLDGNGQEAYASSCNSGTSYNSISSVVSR
Sequence of Calcium/calmodulin-dependent protein kinase type II subunit alpha (Homo sapiens) (Q9UQM7 whole entry): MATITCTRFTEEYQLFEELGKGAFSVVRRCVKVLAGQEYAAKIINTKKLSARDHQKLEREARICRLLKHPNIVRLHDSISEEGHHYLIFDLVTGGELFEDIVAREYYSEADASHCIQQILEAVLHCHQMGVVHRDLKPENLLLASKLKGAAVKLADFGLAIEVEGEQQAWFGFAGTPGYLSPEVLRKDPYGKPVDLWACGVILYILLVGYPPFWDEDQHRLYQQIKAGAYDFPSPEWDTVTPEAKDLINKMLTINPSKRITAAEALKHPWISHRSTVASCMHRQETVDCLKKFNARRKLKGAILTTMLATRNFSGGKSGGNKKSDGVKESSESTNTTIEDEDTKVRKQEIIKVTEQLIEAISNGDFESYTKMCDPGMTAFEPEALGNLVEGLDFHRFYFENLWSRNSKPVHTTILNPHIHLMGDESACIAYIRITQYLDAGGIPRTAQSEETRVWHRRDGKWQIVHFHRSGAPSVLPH
Sequence of Serine/threonine-protein kinase Chk2 (Homo sapiens) (O96017 whole entry): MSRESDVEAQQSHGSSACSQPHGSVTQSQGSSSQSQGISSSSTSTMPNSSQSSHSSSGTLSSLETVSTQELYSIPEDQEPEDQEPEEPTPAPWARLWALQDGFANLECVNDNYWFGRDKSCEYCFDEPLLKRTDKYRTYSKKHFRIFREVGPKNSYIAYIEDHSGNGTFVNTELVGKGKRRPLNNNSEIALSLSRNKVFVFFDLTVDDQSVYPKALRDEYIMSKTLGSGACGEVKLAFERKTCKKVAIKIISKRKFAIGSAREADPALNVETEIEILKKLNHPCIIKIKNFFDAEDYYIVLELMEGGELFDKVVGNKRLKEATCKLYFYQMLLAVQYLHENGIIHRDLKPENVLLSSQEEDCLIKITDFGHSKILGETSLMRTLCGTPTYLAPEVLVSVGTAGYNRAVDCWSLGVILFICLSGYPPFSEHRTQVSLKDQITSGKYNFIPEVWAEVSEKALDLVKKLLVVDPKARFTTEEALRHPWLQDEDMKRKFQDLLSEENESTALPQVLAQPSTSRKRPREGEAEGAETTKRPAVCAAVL

Regarding `C[C@@H](Oc1cc(-n2cnc3ccc(OC[C@@H](O)CO)cc32)sc1C(N)=O)c1ccccc1Cl`, the inhibition in test [1] was 2.24%; in test [2], -0.89%; in test [3], 7.31%; in test [4], 1.25%; in test [5], 1.44%; in test [6], 0.04%. The inhibition is -1.83% in [7]; -1.68% in [8]; -1.71% in test [9]; -1.62% in [10]; -5.26% in test [11]; 0.92% in test [12]. The inhibition was -6.84% in [13]; -0.75% in test [14]; -0.94% in [15]; -0.21% in test [16]; -0.73% in [17]; 0.87% in [18]. Further, the inhibition in test [19] came out at 5.71%; in test [20] it was 0.4%.

Take `CCn1c(-c2nonc2N)nc2ccc(F)cc21`: the inhibition was 3.68% in test [1]; 3.98% in test [2]; 3.55% in [3]; -2.59% in [4]; -2.75% in test [5]; 3.58% in test [6]. Besides, the inhibition in [7] worked out at 8.57%; in test [8] it was 3.29%; in test [9], 4.58%; in [10] it was 8.42%; in test [11] it was 10.7%; in test [12] it was 0.68%. Also, the inhibition in test [13] worked out at 0.5%; in test [14], 2.81%; in test [15], 3.62%; in [16] it was 4.6%; in [17], 5.57%; in test [18], 14.8%. Also, the inhibition in [19] came out at 6.7%; in test [20], 2.41%.

Take `COC(=O)Nc1nc2cc(Oc3ccc(NC(=O)Nc4cccc(Br)c4)cc3)ccc2[nH]1`: the inhibition worked out at 2.07% in test [1]; 1.97% in [2]; 3.53% in test [3]; 1.41% in test [4]; 2.33% in test [5]; 2.14% in [6]. Further, the inhibition in [7] is 2.72%; in test [8] it was 1.92%; in [9] it was 2.2%; in [10], 2.43%; in test [11] it was 2.38%; in test [12], -0.32%. Besides, the inhibition turned out to be 4.24% in [13]; 1.26% in test [14]; 1.19% in [15]; 4.95% in test [16]; 6.43% in [17]; 1.41% in test [18]. For the same compound, the inhibition is 1.86% in [19] and 3.56% in test [20].

With `COc1cccc(-n2nc(C)c3c(N/N=C(\C)c4ccncc4)ncnc32)c1`, the inhibition in [1] is -0.32%; in test [2], 0.75%; in test [3], 1.55%; in test [4], -0.54%; in test [5], 0.81%; in [6], 0.24%. The inhibition in [7] was 0.57%; in [8], 0.02%; in test [9], 0.48%; in test [10], 0.32%; in test [11], -0.72%; in [12] it was -1%. The inhibition in test [13] was found to be 0.33%; in test [14], 0.1%; in test [15], 0.45%; in test [16], 0.03%; in test [17] it was 0.31%; in test [18] it was 0.08%. For the same compound, the inhibition in test [19] was 1.32%; in test [20] it was -0.48%.

Take `COc1cc2ncn(-c3cc(OCc4ccccc4S(C)(=O)=O)c(C#N)s3)c2cc1OC`: the inhibition was 29.9% in test [1]; 18.3% in test [2]; 62.8% in test [3]; 1.21% in test [4]; 1.69% in test [5]; 5.49% in test [6]. Besides, the inhibition in test [7] amounted to 23.3%; in [8], 10%; in test [9] it was 43%; in [10], 3.5%; in [11], 6.48%; in test [12], 1.77%. For the same compound, the inhibition in test [13] was 0.47%; in test [14], 1.6%; in test [15], 1.54%; in [16], 3.38%; in test [17], 4.59%; in test [18], 36.9%. The figures for the inhibition in test [19] and in test [20] were 80% and 49.6%, respectively.

Regarding `COc1ccc2ncnc(Nc3ccc(OCc4ccccc4)cc3)c2c1`, the inhibition in test [1] came to 2.13%; in test [2], 0.77%; in [3], 1.93%; in test [4] it was 0.01%; in test [5], 0.04%; in test [6] it was 0.93%. Moreover, the inhibition is 3.17% in test [7]; 1.65% in test [8]; 14.2% in test [9]; 3.34% in [10]; 3.26% in [11]; -5.53% in [12]. In addition, the inhibition is -8.44% in test [13]; 1.42% in test [14]; -2.28% in [15]; 2.72% in [16]; 4.71% in test [17]; 1.85% in [18]. Moreover, the figures for the inhibition in test [19] and in test [20] were 3.7% and 1.64%, respectively.
